# Results filed as inconclusive are left out. A number with no mark means an inactive call. The source made the active and inactive calls. Calls come from the whole dose curve; as a rule, active = well fitted cell-killing curve with a large enough effect in the repeat runs; inconclusive = weak or mixed curves, or effect the other way; inactive = flat fitted curve, though single readings scatter.
# Assay: Caspase-3/7 induction in HepG2 cells by small molecules, qHTS cell viability counter screen (AID 1346981); note: nearly all actives have a fitted effect of over 30% in size
# Conditions: CellTiter-Fluor fluorescence, 17 h; series mostly up to 92.4 µM; activity change, negative = cytotoxicity: at the top concentration
# From the text: U.S. Tox21 Program National Center for Advancing Translational Sciences [NCATS] NIH Chemical Genomics Center [NCGC] U.S. Environmental Protection Agency [EPA] National Institutes of Environmental Health Sciences [NIEHS] National Toxicology Program [NTP] U.S. Food and Drug Administration [FDA] Tox21 Assay Overview: Apoptosis is a process of programmed cell death and plays a central role in the development of multicellular organisms. It is a highly regulated process and induces cell death by activating caspases, which are the members of cysteine aspartic acid-specific protease (caspase) family. Caspases involved in apoptosis are classified by their mechanism of action as initiator caspases (caspase-2, -8, -9 and -10) and executioner caspases (caspase-3, -6, and -7). Inhibition of apoptosis results in number of cancers, autoimmune diseases, inflammatory diseases and viral infection. To identify small molecule compounds that induce apoptosis, a homogeneous, luminescent Caspase-Glo 3/7 assay was used. Wild type HepG2 cells were used to screen Tox21 libraries for identifying caspase-3/7 activity inducers. Also cytotoxicity of the compounds was tested in parallel by measuring the cell viability using CellTiter-Fluor assay system in the same wells.
# Tox21 Assay Protocol Summary: HepG2 cells were dispensed at 2,000 per well in 5uL of culture medium into white solid bottom 1536-well plates (Corning Life Sciences, Corning, NY) using a Multidrop Combi (Thermo Scientific, Waltham, MA) dispenser. The assay plates were incubated at 37 C and 5% CO2 for 5hr, and then 23nL of compounds dissolved in DMSO and positive control were transferred using a Pintool station ([…], San Diego, CA). The assay plates were incubated at 37C and 5% CO2 for 17hr. For cytotoxicity read, after 16hr incubation at 37C, 1uL CellTiter-Fluor reagent (Promega Corporation, Madison, WI) was added to each well of the assay plates using Flying Reagent Dispenser (FRD, Aurora Discovery, San Diego, CA). After 1hr incubation at 37C and 5% CO2, the fluorescence signal was quantified using a ViewLux plate reader (PerkinElmer, Shelton, CT).
# % is set by controls: 0 for no effect and ±100 for the full control effect; potency is the fitted concentration of half-maximal effect.
Compound,"activity change, negative = cytotoxicity",Potency
COP(=O)(OC)O/C(=C\Cl)c1cc(Cl)c(Cl)cc1Cl,-4.08%,–
C=C(C)C(=O)[O][Sn]([CH2]CCC)([CH2]CCC)[CH2]CCC,–,2.43 µM (active)
CCN(CC)C(=O)N[C@@H]1C=C2c3cccc4[nH]cc(c34)C[C@@H]2N(C)C1,-0.57% [at 42.5 µM],–
ClC1=C(Cl)[C@]2(Cl)[C@@H]3[C@H]4C[C@H]([C@@H]5O[C@H]45)[C@@H]3[C@@]1(Cl)C2(Cl)Cl,4.97%,–
C[C@]12Cc3cn[nH]c3C[C@@H]1CC[C@@H]1[C@@H]2CC[C@@]2(C)[C@H]1CC[C@]2(C)O,-3.2% [at 42.5 µM],–
C=CCBr,2.17%,–
COCCC#N,4.9%,–
Brc1cccc(-c2ccccc2)c1,6.66%,–
C=CCOC(=O)c1ccccc1N,4.7%,–
Clc1cc(Cl)c(-c2cc(Cl)c(Cl)cc2Cl)cc1Cl,5.99% [at 42.5 µM],–
[Cl-].[Cl-].[Cl-].[Yb+3],3.48%,–
N#Cc1sc2c(=O)c3ccccc3c(=O)c=2sc1C#N,–,21.7 µM (active)
Cc1cnc2c(C(=O)O)c(Cl)ccc2c1,0.941%,–
COP(=S)(OC)Oc1nc(Cl)c(Cl)cc1Cl,11.2%,–
O=[N+]([O-])c1ccc(CCl)cc1,5.93%,–
C=CC(=O)[O][Sn]([CH2]CCC)([CH2]CCC)[CH2]CCC,–,3.86 µM (active)
O=[N+]([O-])c1cccc2cccc([N+](=O)[O-])c12,0.955%,–
CCCCC(CC)COC(=O)c1ccccc1C(=O)OCC(CC)CCCC (stereo not given),2.66%,–
BrCCCBr,-3.38%,–
N#CC(C#N)=NNc1cccc(Cl)c1,–,24.3 µM (active)

Compound,"activity change, negative = cytotoxicity",Potency
Nc1ccc(N=Nc2ccccc2)cc1,–,36.4 µM (active)
Clc1c(Cl)c(Cl)c(Cl)c(Cl)c1Cl,-1.11% [at 8.39 µM],–
Clc1ccc(C(c2ccc(Cl)cc2)C(Cl)Cl)cc1,–,inactive
Nc1cc(Cl)ccc1Cl,-8.34%,–
CCc1cccc(C)c1N(C(=O)CCl)[C@@H](C)COC,-8.57%,–
CC(Cc1ccc(O)cc1)NCC(O)c1cc(O)cc(O)c1 (stereo not given),-0.843% [at 42.5 µM],–
C#CC1(O)CCCCC1,-1.63%,–
CC(=O)[O-].CC(=O)[O-].O.O.O.[Pb+2],-0.0261%,–
CC(=O)[O-].CC(=O)[O-].[Co+2],-0.758%,–
O.O.O.O.O.O.O.O=S(=O)([O-])[O-].[Co+2],-4.72%,–
CCC(C)c1cccc(C(C)CC)c1O (stereo not given),-14.3%,–
CCC(C)Nc1c([N+](=O)[O-])cc(C(C)(C)C)cc1[N+](=O)[O-] (stereo not given),-4.62%,–
CC(C)C(Br)C(=O)NC(N)=O (stereo not given),-1.61% [at 42.5 µM],–
C[C@]12CC[C@H]3[C@@H](CCC4=CC(=O)CC[C@@H]43)[C@@H]1CC[C@@H]2OC(=O)CCc1ccco1,-0.0901% [at 42.5 µM],–
S=C=Nc1ccccc1,-0.452%,–
CC(Cc1ccc2c(c1)OCO2)NO (stereo not given),5.28%,–
O=C(CCCCl)c1ccc(F)cc1,0.689% [at 42.5 µM],–
O=S(=O)(NS(=O)(=O)C(F)(F)F)C(F)(F)F,-5.26%,–
CC[C@]1(O)CC[C@H]2[C@@H]3CCC4=CCCC[C@@H]4[C@H]3CC[C@@]21C,3.94% [at 42.5 µM],–
O=S1(=O)OCC2C(CO1)C1(Cl)C(Cl)=C(Cl)C2(Cl)C1(Cl)Cl (stereo not given),-9.71%,–

# Reference: PubChem BioAssay (Tox21)
